Measured values from PubChem BioAssay (Tox21).
Values joined by “and” are separate entries in the source; they are usually repeats but may differ in a detail not shown here. Identical values can stand only once. Inconclusive results are not listed. Entries that show only a call come without a potency. Active and inactive are the calls of the source. Calls come from the whole dose curve; as a rule, active = well fitted curve in the direction sought with a large enough effect in the repeat runs; inconclusive = weak or mixed curves; inactive = no such curve, though single readings can be large; an effect the other way counts as inactive or inconclusive.

Test: qHTS assay to identify small molecule agonists of the RXR signaling pathway - cell viability counter screen (AID 1159529); note: nearly all actives have a fitted effect of over 50% in size
Settings: RXR-alpha-bla HEK293T viability, CellTiter-Glo, 16 h; series mostly up to 76.8 µM
Method in brief: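 Luminescence from CellTiter-Glo (30 min, RT) measured viability in the same wells as the beta-lactamase reporter readout. Cells: GeneBLAzer RXR-alpha HEK 293T, 2% charcoal-stripped FBS. Compound exposure 16 hr, 37 C.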

With `Cc1ccc(S(=O)(=O)N=C=O)cc1` as the compound, how does the outcome read?
The outcome was “inactive”.

Which outcome does the source give for `CC(C)(C#N)c1cc(Cn2cncn2)cc(C(C)(C)C#N)c1` here?
Its outcome is “inactive”.

With `O=C1C(c2[nH]c3ccccc3c2O)=Nc2ccccc21` as the compound, how does the outcome read?
The outcome was “inactive”.

For `C=Cc1ccc(C)cc1`, which outcome is on record?
The outcome was “inactive”.

With `CC(=O)OC1CC(C)OC(C)O1` (centres undefined) as the compound, how does the outcome read?
Its outcome is “inactive”.

For `CCCCCCCCCCCCCCCCO`, which outcome is on record?
Its outcome is “inactive”.

For `CCOCC(=O)O`, which outcome is on record?
The outcome was “inactive”.

With `N#Cc1ccccc1` as the compound, how does the outcome read?
The outcome was “inactive”.

With `CC(C)OC(=O)COc1ccc(Cl)cc1Cl` as the compound, how does the outcome read?
Its outcome is “inactive”.

With `CCCCOC(=O)c1ccc(N)cc1` as the compound, how does the outcome read?
The outcome was “inactive”.

Which outcome does the source give for `O=C(O)c1ccc(C(=O)O)c(C(=O)O)c1` here?
Its outcome is “inactive”.

Which outcome does the source give for `C[C@]12CC[C@@H]3c4ccc(O)cc4CC[C@H]3[C@@H]1C[C@@H](O)[C@@H]2O` here?
Its outcome is “inactive”.

Which outcome does the source give for `COc1ccc([N+](=O)[O-])cc1N` here?
The outcome was “inactive”.

With `O=[N+]([O-])c1ccc2nc[nH]c2c1` as the compound, how does the outcome read?
The outcome was “inactive”.

With `CCNC(=S)NCC` as the compound, how does the outcome read?
The outcome was “inactive”.

For `COc1cc(OC)c(C(=O)CCCN2CCCC2)c(OC)c1`, which outcome is on record?
Its outcome is “inactive”.

Which outcome does the source give for `CC(C)c1cccc(C(C)C)c1` here?
Its outcome is “inactive”.

With `C=CC(=O)OCCC(=O)O` as the compound, how does the outcome read?
The outcome was “inactive”.

For `CCO[Si](CCCN)(OCC)OCC`, which outcome is on record?
The outcome was “inactive”.

For `O=C(OCC1CCC2OC2C1)C1CCC2OC2C1` (centres undefined), which outcome is on record?
Its outcome is “inactive”.

Which outcome does the source give for `COc1ccc(C)cc1N` here?
Its outcome is “inactive”.

For `CSc1ccc(Cl)cc1`, which outcome is on record?
The outcome was “inactive”.

For `C=CC[N+](C)(C)CC=C`, which outcome is on record?
The outcome was “inactive”.

With `OCc1cccc(Oc2ccccc2)c1` as the compound, how does the outcome read?
The outcome was “inactive”.

Which outcome does the source give for `O=C1CCCC1` here?
The outcome was “inactive”.

For `CC(C)CCCCCCCOC(=O)CCCCC(=O)OCCCCCCCC(C)C`, which outcome is on record?
Its outcome is “inactive”.

For `CCCCCCC=O`, which outcome is on record?
Its outcome is “inactive”.

For `C=CCCCCCCCCC(=O)O`, which outcome is on record?
Its outcome is “inactive”.

Which outcome does the source give for `COCCCN` here?
Its outcome is “inactive”.

For `CCOC(=O)n1ccn(C)c1=S`, which outcome is on record?
Its outcome is “inactive”.

Which outcome does the source give for `C=C(C)C(=O)OCC(C)C` here?
The outcome was “inactive”.

For `CC1(C)CC(N)CC(C)(CN)C1` (centres undefined), which outcome is on record?
The outcome was “inactive”.

For `COc1ccccc1OCC(O)CO` (centres undefined), which outcome is on record?
The outcome was “inactive”.

Which outcome does the source give for `CCCCC(C=O)CC` (centres undefined) here?
The outcome was “inactive”.

With `C=C(C)CNCC` as the compound, how does the outcome read?
The outcome was “inactive”.

Which outcome does the source give for `CC(C)(C)c1cc(Cc2cc(C(C)(C)C)c(O)c(C(C)(C)C)c2)cc(C(C)(C)C)c1O` here?
The outcome was “inactive”.

Which outcome does the source give for `Clc1ccccn1` here?
The outcome was “inactive”.

With `CC(C)=CCl` as the compound, how does the outcome read?
The outcome was “inactive”.

Test: qHTS assay to identify small molecule antagonists of the retinoic acid receptor (RAR) signaling pathway (AID 1159552; note: nearly all actives have a fitted effect of over 50% in size)
Settings: C3RL4 RARE luciferase reporter, retinol-stimulated, 6 h; series mostly up to 92.4 µM
Method in brief: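 Luminescence from a RARE luciferase reporter in C3RL4 cells served as read-out. Cells received compounds together with 1 uM final retinol and incubated 6 hr at 37 C before detection reagent was added for 30 min at room temperature.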

With `Cc1ccc(S(=O)(=O)N=C=O)cc1` as the compound, how does the outcome read?
Its outcome is “inactive”.

For `O=C1C(c2[nH]c3ccccc3c2O)=Nc2ccccc21`, which outcome is on record?
Its outcome is “inactive”.

Which outcome does the source give for `C=Cc1ccc(C)cc1` here?
Its outcome is “inactive”.

Which outcome does the source give for `CC(=O)OC1CC(C)OC(C)O1` (centres undefined) here?
Its outcome is “inactive”.

For `CCCCCCCCCCCCCCCCO`, which outcome is on record?
The outcome was “inactive”.

With `CCOCC(=O)O` as the compound, how does the outcome read?
The outcome was “inactive”.

For `CC(C)OC(=O)COc1ccc(Cl)cc1Cl`, which outcome is on record?
Its outcome is “inactive”.

With `CCCCOC(=O)c1ccc(N)cc1` as the compound, how does the outcome read?
Its outcome is “inactive”.

Which outcome does the source give for `O=C(O)c1ccc(C(=O)O)c(C(=O)O)c1` here?
Its outcome is “inactive”.

Which outcome does the source give for `COc1ccc([N+](=O)[O-])cc1N` here?
The outcome was “inactive”.

Which outcome does the source give for `CC(C)c1cccc(C(C)C)c1` here?
The outcome was “inactive”.

Which outcome does the source give for `C=CC(=O)OCCC(=O)O` here?
The outcome was “inactive”.

Which outcome does the source give for `O=C(OCC1CCC2OC2C1)C1CCC2OC2C1` (centres undefined) here?
Its outcome is “inactive”.

For `COc1ccc(C)cc1N`, which outcome is on record?
Its outcome is “inactive”.

For `CSc1ccc(Cl)cc1`, which outcome is on record?
The outcome was “inactive”.

Which outcome does the source give for `C=CC[N+](C)(C)CC=C` here?
The outcome was “inactive”.

Which outcome does the source give for `OCc1cccc(Oc2ccccc2)c1` here?
Its outcome is “inactive”.

For `O=C1CCCC1`, which outcome is on record?
Its outcome is “inactive”.

With `CC(C)CCCCCCCOC(=O)CCCCC(=O)OCCCCCCCC(C)C` as the compound, how does the outcome read?
Its outcome is “inactive”.

Which outcome does the source give for `CCCCCCC=O` here?
The outcome was “inactive”.

Which outcome does the source give for `CCOC(=O)n1ccn(C)c1=S` here?
The outcome was “inactive”.

Which outcome does the source give for `C=C(C)C(=O)OCC(C)C` here?
The outcome was “inactive”.

For `CC1(C)CC(N)CC(C)(CN)C1` (centres undefined), which outcome is on record?
The outcome was “inactive”.

For `CCCCC(C=O)CC` (centres undefined), which outcome is on record?
The outcome was “inactive”.

For `C=C(C)CNCC`, which outcome is on record?
Its outcome is “inactive”.

Which outcome does the source give for `CC(C)(C)c1cc(Cc2cc(C(C)(C)C)c(O)c(C(C)(C)C)c2)cc(C(C)(C)C)c1O` here?
Its outcome is “inactive”.

Which outcome does the source give for `Clc1ccccn1` here?
The outcome was “inactive”.

Test: qHTS assay to identify small molecule agonists of the retinoic acid receptor (RAR) signaling pathway (AID 1159553); note: potency is the fitted concentration of half-maximal effect
Settings: C3RL4 RARE luciferase reporter, agonist, 6 h; series mostly up to 73.3 µM
Method in brief: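 Agonist activity was scored in C3RL4 cells bearing a retinoic acid response element luciferase construct. Cells were treated with compounds for 6 hr at 37 C, and luciferase signal was measured as luminescence.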

For `Cc1ccc(S(=O)(=O)N=C=O)cc1`, which Potency is on record?
Its Potency is “inactive”.

With `O=C1C(c2[nH]c3ccccc3c2O)=Nc2ccccc21` as the compound, how does the Potency read?
Its Potency is “inactive”.

With `C=Cc1ccc(C)cc1` as the compound, how does the Potency read?
The Potency was “inactive”.

For `CC(=O)OC1CC(C)OC(C)O1` (centres undefined), which Potency is on record?
Its Potency is “inactive”.

For `CCCCCCCCCCCCCCCCO`, which Potency is on record?
The Potency was “inactive”.

Which Potency does the source give for `CCOCC(=O)O` here?
Its Potency is “inactive”.

With `CC(C)OC(=O)COc1ccc(Cl)cc1Cl` as the compound, how does the Potency read?
The Potency was “inactive”.

Which Potency does the source give for `CCCCOC(=O)c1ccc(N)cc1` here?
The Potency was 26.9 µM (active) and 21.1 µM (active).

For `O=C(O)c1ccc(C(=O)O)c(C(=O)O)c1`, which Potency is on record?
The Potency was “inactive”.

For `C[C@]12CC[C@@H]3c4ccc(O)cc4CC[C@H]3[C@@H]1C[C@@H](O)[C@@H]2O`, which Potency is on record?
Its Potency is “inactive”.

Which Potency does the source give for `COc1ccc([N+](=O)[O-])cc1N` here?
The Potency was “inactive”.

For `CC(C)c1cccc(C(C)C)c1`, which Potency is on record?
Its Potency is “inactive”.

With `C=CC(=O)OCCC(=O)O` as the compound, how does the Potency read?
The Potency was “inactive”.

Which Potency does the source give for `O=C(OCC1CCC2OC2C1)C1CCC2OC2C1` (centres undefined) here?
The Potency was “inactive”.

With `COc1ccc(C)cc1N` as the compound, how does the Potency read?
The Potency was “inactive”.

For `CSc1ccc(Cl)cc1`, which Potency is on record?
Its Potency is “inactive”.

Which Potency does the source give for `C=CC[N+](C)(C)CC=C` here?
The Potency was “inactive”.

For `OCc1cccc(Oc2ccccc2)c1`, which Potency is on record?
The Potency was “inactive”.

Which Potency does the source give for `O=C1CCCC1` here?
Its Potency is “inactive”.

Which Potency does the source give for `CC(C)CCCCCCCOC(=O)CCCCC(=O)OCCCCCCCC(C)C` here?
Its Potency is “inactive”.

With `CCCCCCC=O` as the compound, how does the Potency read?
The Potency was “inactive”.

Which Potency does the source give for `CCOC(=O)n1ccn(C)c1=S` here?
Its Potency is “inactive”.

With `C=C(C)C(=O)OCC(C)C` as the compound, how does the Potency read?
The Potency was “inactive”.

For `CC1(C)CC(N)CC(C)(CN)C1` (centres undefined), which Potency is on record?
The Potency was “inactive”.

Which Potency does the source give for `CCCCC(C=O)CC` (centres undefined) here?
Its Potency is “inactive”.

With `C=C(C)CNCC` as the compound, how does the Potency read?
Its Potency is “inactive”.

With `CC(C)(C)c1cc(Cc2cc(C(C)(C)C)c(O)c(C(C)(C)C)c2)cc(C(C)(C)C)c1O` as the compound, how does the Potency read?
Its Potency is “inactive”.

For `Clc1ccccn1`, which Potency is on record?
Its Potency is “inactive”.

For `CC(C)=CCl`, which Potency is on record?
The Potency was “inactive”.
